Source: PubChem (National Center for Advancing Translational Sciences (NCATS))
AMA1-RON2 inh: inhibitors of Plasmodium falciparum AMA1-RON2 interaction. AlphaScreen AMA1-biotinylated RON2 peptide binding. Potency, µM (series often up to 58.2 µM), for inactives: at the top dose activity change, negative = inhibition, hits mostly inhibitors. 360,000 compounds, 0.2% hits;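 further: 0% = vehicle wells and -100% = peptide control; nearly all actives have a fitted effect of over 45% in size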
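AMA1 (3D7) with his tag at 25 nM final met compounds first, then biotinylated RON2 peptide at 25 nM; detection used donor plus acceptor beads, 10 µg/mL apiece, read by AlphaScreen after 30 min at room temperature.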
Pf growth 96h: inhibits malaria parasite growth, 96 h. Potency, µM (highest dose often 28.7 µM), inactives show at the highest dose activity change, negative = inhibition, usual class: inhibitors. P. falciparum luciferase reporter growth, 96 h. 320,000 compounds, 6.9% hits
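Delayed-death screen, second-generation endpoint: infected erythrocytes, 2% hematocrit, 0.05% parasitemia final; 96 hours at 37 C, 5% CO2; luciferase detection reagent; luminescence decrease equals reduced growth.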
HCV inh: HCV inhibition; 340,000 compounds, 3.4% hits; Huh7.5.1 HCVcc-Cre infection, luciferase reporter, 44 h; Potency, µM (highest dose often 41.8 µM), for the others: at the highest dose activity change, negative = inhibition, hits mostly inhibitors
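Whole-lifecycle infectious HCVcc-Cre system; cells 1,000/well, compound then virus (~0.5 moi) added 4 h after plating, 44 h culture. Luciferase read 15 sec following 15 min substrate incubation, room temp.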
Pf growth 48h: P. falciparum growth inhibition at 48 hours (one generation); P. falciparum luciferase growth in erythrocytes, 48 h; Potency, µM (series often up to 28.7 µM), for inactives: at the highest dose activity change, negative = inhibition, most hits filed as inhibitors; 310,000 compounds, 5.9% hits
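Luciferase-expressing P. falciparum in infected erythrocytes (2% hematocrit, 0.1% parasitemia final) in RPMI 1640/0.5% Albumax were exposed to compound for 48 hours at 37 C, 5% CO2; growth read as luminescence.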
An asterisk follows results filed as active; [ ] = remark or other dose. Compounds with a hit are over-represented: about 11% of the library has one in this group of screens. The call rests on the fitted dose curve; in most records, active means well fitted curve in the direction sought with a large enough effect; inconclusive means small, poorly fitted or top-dose-only effect, or another doubt; inactive means no such curve, though single readings can be large; an effect the other way counts as inactive or inconclusive. Unless noted, on the % scale 0 is the no-effect control and ±100 the full control effect; potency means the concentration at half of the fitted maximal effect.

`CN1CCC(OC(=O)c2ccc(Cl)cc2Cl)CC1` gave AMA1-RON2 inh -2%, Pf growth 96h 7.4µM*, HCV inh inconclusive and Pf growth 48h 9%.
`COC(=O)[C@H](Cc1ccccc1)NC(=O)[C@@H](N)CC(=O)O` gave AMA1-RON2 inh 26%, Pf growth 96h 34%, HCV inh 0.56µM* and Pf growth 48h 7%.
`CC1([N+](=O)[O-])COC(c2cccc3ccccc23)OC1` (centres undefined) gave AMA1-RON2 inh -8% and HCV inh -2%.
Screening NC(N)=NC(=O)c1nc(Cl)c(N)nc1N returned AMA1-RON2 inh 28%, Pf growth 96h inconclusive, HCV inh inconclusive and Pf growth 48h 3.8µM*.
COc1cccc(C(=O)Nc2ccc(NC(=O)C3CC3)cn2)c1 was read as AMA1-RON2 inh -15%, Pf growth 96h 8.3µM*, HCV inh 16% and Pf growth 48h 152%.
`O=C1C2=C(C(=O)c3ccccc31)C1O[C@](CCCCN3C(=O)c4ccccc4C3=O)(Cc3c1ccc1ccccc31)O2` gave Pf growth 96h -17%[5.75 µM] and Pf growth 48h inconclusive.
Screening CC(=O)Nc1nc2c(ncn2COCCOC(C)=O)c(=O)[nH]1 returned Pf growth 96h 13µM*, HCV inh 6% and Pf growth 48h 4%.
`COc1cc(C(=O)NCCOc2cc(C)ccc2C(C)C)cc(OC)c1OC` gave AMA1-RON2 inh -8%, Pf growth 96h 91%, HCV inh 2.8µM* and Pf growth 48h 1%[0.00184 µM].
`Cc1cccc(NC(=O)C2CCN(C(=O)c3ccccc3C)CC2)n1` gave AMA1-RON2 inh -10%, Pf growth 96h -21%, HCV inh -7% and Pf growth 48h -1%.
`O=C(Nc1nc2c(Br)cc(Br)cc2c(=O)s1)C1CCC1` gave AMA1-RON2 inh 26%, Pf growth 96h 25%, HCV inh 13% and Pf growth 48h 2.3µM*.
CC(=O)c1cccc(N(CC(=O)NC2CCCCC2)C(=O)CCC(=O)Nc2nc(C)cs2)c1 was read as AMA1-RON2 inh 0%, Pf growth 96h inconclusive, HCV inh 2% and Pf growth 48h inconclusive.
For N#CC1(Cc2ccc(Cl)cc2)c2ccccc2C=CN1C(=O)c1ccccc1 (centres undefined) the results were AMA1-RON2 inh -13%, Pf growth 96h inconclusive and HCV inh -18%.
COc1ccc(C(=O)/C=C/c2ccsc2)cc1CSCC(=O)O was read as AMA1-RON2 inh -11%, Pf growth 96h 6.6µM*, HCV inh 29% and Pf growth 48h inconclusive.
`CN(C)c1nc(N/N=C\c2ccc(Cl)c([N+](=O)[O-])c2)nc(Nc2ccc(F)cc2)n1` gave AMA1-RON2 inh 27% and HCV inh 22µM*.
`Cc1ccc(N(C)C(=O)CN(C)S(=O)(=O)c2ccc3c(c2)n(C)c(=O)c(=O)n3C)cc1` gave AMA1-RON2 inh -4%, Pf growth 96h inconclusive, HCV inh 11% and Pf growth 48h inconclusive.
Screening Cc1ccc(Oc2nc3ccccn3c(=O)c2/C=C(\C#N)C(=O)NC2CCS(=O)(=O)C2)c(C)c1 (centres undefined) returned AMA1-RON2 inh -5%, Pf growth 96h 10µM*, HCV inh 19% and Pf growth 48h inconclusive.
`Cc1cc(=O)oc2c1ccc1oc(/C(=N/O)c3ccccc3)c(C)c12` gave AMA1-RON2 inh -21%, HCV inh 6.3µM* and Pf growth 48h 1.7µM*.
CCOC(=O)c1c(-c2ccccc2)csc1NC(=O)C(C)NCCCN1CCOCC1 (centres undefined) was read as AMA1-RON2 inh -6%, Pf growth 96h inconclusive, HCV inh 10µM* and Pf growth 48h inconclusive.
For O=C(COC(=O)c1ccc(S(=O)(=O)N2CCCCC2)cc1)Nc1ccccc1Cl the results were AMA1-RON2 inh -11%, Pf growth 96h 36%, HCV inh -4% and Pf growth 48h 26%.
For O=C(CSc1nc2cc(Cl)ccc2s1)c1ccco1 the results were AMA1-RON2 inh 66%, Pf growth 96h 10µM*, HCV inh -25% and Pf growth 48h 39%.
Screening Cn1nc(CC(=O)NC2CCCCCC2)c2ccccc2c1=O returned AMA1-RON2 inh -4%, Pf growth 96h 10% and HCV inh 3.2µM*.
Screening Cc1cc(C)c(S(=O)(=O)N(C2=NCCS2)S(=O)(=O)c2c(C)cc(C)cc2C)c(C)c1 returned AMA1-RON2 inh 3%, Pf growth 96h inconclusive, HCV inh 4% and Pf growth 48h 15µM*.
CCCn1c(N)c(N(CCOC)C(=O)c2cc(S(=O)(=O)N3CCCCCC3)ccc2OC)c(=O)[nH]c1=O was read as AMA1-RON2 inh -11%, Pf growth 96h 1%, HCV inh 4% and Pf growth 48h 12%.
For CCOC(=O)N/N=C/c1ccc(N2CCOCC2)s1 the results were AMA1-RON2 inh -10%[11.6 µM], Pf growth 96h 38%, HCV inh 1% and Pf growth 48h 2.6µM*.
CCc1occc(=O)c1Oc1cc(NN2CCCCC2)c([N+](=O)[O-])cc1[N+](=O)[O-] was read as AMA1-RON2 inh -13%, Pf growth 96h inconclusive, HCV inh -17% and Pf growth 48h -40%.
CCOC(=O)N1C2=NC(C(=O)OC)=C(C(=O)OC)[C@@H]3N(C)c4ccc(OC)cc4[C@]23C[C@H]1C(=O)OC was read as AMA1-RON2 inh 7% and HCV inh 21%.
CCOC(=O)c1ccc(NC(=O)c2nc[nH]c2C(=O)NC2CCN(C(=O)OC(C)(C)C)CC2)cc1 was read as AMA1-RON2 inh 133%, Pf growth 96h inconclusive, HCV inh 25% and Pf growth 48h 10µM*.
COc1cc(-c2c(-c3cccc(C)c3)oc3ccccc23)cc(OC)c1OC was read as AMA1-RON2 inh -12%, Pf growth 96h 9.3µM*, HCV inh inconclusive and Pf growth 48h inconclusive.
For O=C(Cn1nnc(-c2ccccc2NC(=O)c2ccco2)n1)Nc1ccccc1 the results were AMA1-RON2 inh 2%, Pf growth 96h inconclusive, HCV inh inconclusive and Pf growth 48h -24%.
Screening Brc1ccc(Cn2c(-c3cncs3)nc3ccccc32)cc1 returned AMA1-RON2 inh 1%, Pf growth 96h -95%, HCV inh inconclusive and Pf growth 48h inconclusive.
`Cc1cc(Nc2ccccc2)n2nc(C)c(-c3ccccc3)c2n1` gave AMA1-RON2 inh 115%, Pf growth 96h -30%, HCV inh inconclusive and Pf growth 48h inconclusive.
COc1ccccc1C(=O)NCCOc1ccc(C(C)(C)C)cc1 was read as AMA1-RON2 inh 24%, Pf growth 96h 15µM*, HCV inh -20% and Pf growth 48h inconclusive.
